According to PMC7862700, “An all-to-all approach to the identification of sequence-specific readers for epigenetic DNA modifications on cytosine”:

Key:
Assay in all cases: DAPPL (digital affinity profiling via proximity ligation, sequencing); 10 mM Tris-HCl pH 7.5, 50 mM NaCl, 1 mM DTT, 4% glycerol, room temperature, 30 min; GST-TFs on glutathione beads, 16-mer random dsDNA library, 0.1% formaldehyde crosslink after washing; high values mean tight binding
FEV = target: T1, FEV (Homo sapiens, UniProt Q99581 1-238); conditions: protein: recombinant; tags: N-terminal GST; dsDNA, one strand shown
T1 sequence: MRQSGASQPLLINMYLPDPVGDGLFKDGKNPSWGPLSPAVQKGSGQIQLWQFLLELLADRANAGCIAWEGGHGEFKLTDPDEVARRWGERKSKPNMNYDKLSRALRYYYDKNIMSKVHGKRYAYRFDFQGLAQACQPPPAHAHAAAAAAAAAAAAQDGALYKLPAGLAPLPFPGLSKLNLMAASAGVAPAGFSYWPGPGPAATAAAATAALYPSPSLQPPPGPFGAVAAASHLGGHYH
In short: (§1)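 Human transcription factors carrying a GST fusion were produced in yeast, bound to glutathione beads, tagged with DNA barcodes and pooled together with a tag-only sample. Each pool was held with 200 nmole of a random double-stranded 16-mer DNA library in Tris/NaCl/DTT/glycerol buffer for 30 min at room temperature, then washed, crosslinked in 0.1% formaldehyde, proximity-ligated with BsaI/T4 ligase (1 h, 37 °C), PCR-amplified and sequenced on an Illumina NextSeq500. Binding signal is the read frequency of each hexamer for a given factor divided by its frequency in the tag-only sample.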

ETV5 = ETV5 (Homo sapiens, UniProt P41161 1-510); conditions: protein: recombinant; tags: N-terminal GST; dsDNA, one strand shown
Sequence of ETV5 (P41161 whole entry): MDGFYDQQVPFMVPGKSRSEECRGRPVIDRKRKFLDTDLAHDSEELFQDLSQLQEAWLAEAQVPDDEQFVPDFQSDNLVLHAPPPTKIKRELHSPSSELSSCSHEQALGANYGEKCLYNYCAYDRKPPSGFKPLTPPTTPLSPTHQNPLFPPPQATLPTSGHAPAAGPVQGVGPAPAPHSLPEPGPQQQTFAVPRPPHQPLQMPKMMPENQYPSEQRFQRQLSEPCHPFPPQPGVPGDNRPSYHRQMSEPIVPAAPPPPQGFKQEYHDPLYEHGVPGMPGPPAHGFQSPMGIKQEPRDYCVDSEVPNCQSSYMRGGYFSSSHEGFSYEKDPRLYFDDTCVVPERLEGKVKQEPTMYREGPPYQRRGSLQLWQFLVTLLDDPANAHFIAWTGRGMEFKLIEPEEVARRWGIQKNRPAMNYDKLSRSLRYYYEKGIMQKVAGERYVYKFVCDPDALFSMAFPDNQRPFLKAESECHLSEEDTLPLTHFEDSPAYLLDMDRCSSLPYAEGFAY
In short: as §1

SPIC = target: T2, SPIC (Homo sapiens, UniProt Q8N5J4 1-248); conditions: protein: recombinant; tags: N-terminal GST; dsDNA, one strand shown
T2 sequence: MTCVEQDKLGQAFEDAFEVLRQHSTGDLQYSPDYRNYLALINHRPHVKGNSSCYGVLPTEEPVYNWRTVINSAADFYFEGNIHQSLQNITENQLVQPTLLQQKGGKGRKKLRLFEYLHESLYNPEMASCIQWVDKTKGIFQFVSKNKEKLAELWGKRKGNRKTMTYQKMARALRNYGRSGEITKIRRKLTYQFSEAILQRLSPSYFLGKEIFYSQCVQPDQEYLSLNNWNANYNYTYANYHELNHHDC
In short: as §1

ELF4 = ELF4 (Homo sapiens, UniProt Q99607 1-663); conditions: protein: recombinant; tags: N-terminal GST; dsDNA, one strand shown
Sequence of ELF4 (Q99607 whole entry): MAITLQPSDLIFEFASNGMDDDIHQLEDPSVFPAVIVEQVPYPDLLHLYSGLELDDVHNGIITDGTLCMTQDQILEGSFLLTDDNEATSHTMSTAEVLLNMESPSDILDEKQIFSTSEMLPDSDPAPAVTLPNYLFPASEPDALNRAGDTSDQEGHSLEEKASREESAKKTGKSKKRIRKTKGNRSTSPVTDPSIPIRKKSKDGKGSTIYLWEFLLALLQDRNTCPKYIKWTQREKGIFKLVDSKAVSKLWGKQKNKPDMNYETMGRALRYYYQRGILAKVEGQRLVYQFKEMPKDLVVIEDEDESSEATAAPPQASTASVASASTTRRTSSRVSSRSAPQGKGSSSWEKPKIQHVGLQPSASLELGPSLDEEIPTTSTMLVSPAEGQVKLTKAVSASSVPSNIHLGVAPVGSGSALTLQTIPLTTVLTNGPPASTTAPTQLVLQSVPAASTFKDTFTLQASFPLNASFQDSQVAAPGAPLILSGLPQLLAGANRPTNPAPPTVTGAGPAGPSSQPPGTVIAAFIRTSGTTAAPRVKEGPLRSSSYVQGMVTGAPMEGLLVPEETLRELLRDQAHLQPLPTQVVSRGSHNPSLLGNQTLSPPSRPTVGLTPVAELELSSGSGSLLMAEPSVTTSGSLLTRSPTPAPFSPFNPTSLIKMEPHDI
In short: as §1

ELK4 = target: T3, ELK4 (Homo sapiens, UniProt P28324-2 1-405); conditions: protein: recombinant; tags: N-terminal GST; dsDNA, one strand shown
T3 sequence: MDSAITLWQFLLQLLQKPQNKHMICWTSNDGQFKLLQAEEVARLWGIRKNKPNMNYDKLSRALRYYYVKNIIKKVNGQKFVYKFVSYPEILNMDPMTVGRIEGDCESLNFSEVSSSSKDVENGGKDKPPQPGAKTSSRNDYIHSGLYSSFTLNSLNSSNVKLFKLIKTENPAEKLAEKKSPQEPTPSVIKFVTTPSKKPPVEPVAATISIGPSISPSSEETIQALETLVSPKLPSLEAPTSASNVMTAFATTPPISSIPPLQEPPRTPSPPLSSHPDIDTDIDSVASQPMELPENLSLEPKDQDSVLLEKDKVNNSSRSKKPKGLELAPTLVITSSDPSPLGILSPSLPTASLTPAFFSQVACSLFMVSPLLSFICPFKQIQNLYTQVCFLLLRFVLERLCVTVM
In short: as §1

ETV2 = target: T4, ETV2 (Homo sapiens, UniProt O00321 1-342); conditions: protein: recombinant; tags: N-terminal GST; dsDNA, one strand shown
T4 sequence: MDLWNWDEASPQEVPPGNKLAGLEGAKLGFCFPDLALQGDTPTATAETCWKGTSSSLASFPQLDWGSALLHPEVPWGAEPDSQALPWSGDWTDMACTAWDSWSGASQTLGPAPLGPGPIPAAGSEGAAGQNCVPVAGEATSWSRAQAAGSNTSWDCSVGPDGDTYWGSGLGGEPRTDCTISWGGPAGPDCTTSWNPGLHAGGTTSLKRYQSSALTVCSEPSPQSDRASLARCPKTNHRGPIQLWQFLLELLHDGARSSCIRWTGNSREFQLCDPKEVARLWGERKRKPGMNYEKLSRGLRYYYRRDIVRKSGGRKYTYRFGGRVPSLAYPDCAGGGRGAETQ
In short: as §1

ELF3 = target: T5, ELF3 (Homo sapiens, UniProt P78545 1-371); conditions: protein: recombinant; tags: N-terminal GST; dsDNA, one strand shown
T5 sequence: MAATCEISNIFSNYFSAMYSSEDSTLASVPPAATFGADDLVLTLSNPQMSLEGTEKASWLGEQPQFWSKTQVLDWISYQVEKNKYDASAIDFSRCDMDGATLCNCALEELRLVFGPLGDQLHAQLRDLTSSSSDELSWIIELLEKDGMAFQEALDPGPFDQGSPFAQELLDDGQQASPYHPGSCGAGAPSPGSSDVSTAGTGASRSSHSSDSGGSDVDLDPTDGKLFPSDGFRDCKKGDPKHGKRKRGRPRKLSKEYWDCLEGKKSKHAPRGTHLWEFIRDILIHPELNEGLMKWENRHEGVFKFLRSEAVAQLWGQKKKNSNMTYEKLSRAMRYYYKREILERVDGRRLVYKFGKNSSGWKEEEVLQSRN
In short: as §1

CRX = CRX (Homo sapiens, UniProt O43186 1-299); conditions: protein: recombinant; tags: N-terminal GST; dsDNA, one strand shown
Sequence of CRX (O43186 whole entry): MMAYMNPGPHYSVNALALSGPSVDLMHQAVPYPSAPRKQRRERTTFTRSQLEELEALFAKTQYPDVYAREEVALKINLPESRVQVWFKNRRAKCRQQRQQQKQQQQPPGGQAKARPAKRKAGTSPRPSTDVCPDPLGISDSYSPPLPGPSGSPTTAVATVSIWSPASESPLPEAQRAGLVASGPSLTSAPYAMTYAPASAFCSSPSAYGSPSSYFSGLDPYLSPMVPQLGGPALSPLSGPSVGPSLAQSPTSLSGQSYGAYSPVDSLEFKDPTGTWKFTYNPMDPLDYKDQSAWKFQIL
In short: as §1

ETV1 = ETV1 (Homo sapiens, UniProt P50549 1-477); conditions: protein: recombinant; tags: N-terminal GST; dsDNA, one strand shown
Sequence of ETV1 (P50549 whole entry): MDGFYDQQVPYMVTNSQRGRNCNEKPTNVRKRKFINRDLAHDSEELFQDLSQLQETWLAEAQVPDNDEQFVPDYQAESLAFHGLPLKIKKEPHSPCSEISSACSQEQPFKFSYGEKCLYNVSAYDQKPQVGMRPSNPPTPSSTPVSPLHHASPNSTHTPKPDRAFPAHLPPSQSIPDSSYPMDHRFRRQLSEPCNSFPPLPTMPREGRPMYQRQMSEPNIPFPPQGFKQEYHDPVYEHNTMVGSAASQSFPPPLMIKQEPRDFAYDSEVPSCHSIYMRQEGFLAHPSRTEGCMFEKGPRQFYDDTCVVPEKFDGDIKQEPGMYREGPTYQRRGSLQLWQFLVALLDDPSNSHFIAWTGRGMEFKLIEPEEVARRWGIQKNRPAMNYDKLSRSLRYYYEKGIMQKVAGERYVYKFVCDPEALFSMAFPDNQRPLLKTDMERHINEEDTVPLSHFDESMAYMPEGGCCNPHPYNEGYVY
In short: as §1

HSF1 = HSF1 (Homo sapiens, UniProt Q00613 1-529); conditions: protein: recombinant; tags: N-terminal GST; chain copies: 3; dsDNA, one strand shown
Sequence of HSF1 (Q00613 whole entry): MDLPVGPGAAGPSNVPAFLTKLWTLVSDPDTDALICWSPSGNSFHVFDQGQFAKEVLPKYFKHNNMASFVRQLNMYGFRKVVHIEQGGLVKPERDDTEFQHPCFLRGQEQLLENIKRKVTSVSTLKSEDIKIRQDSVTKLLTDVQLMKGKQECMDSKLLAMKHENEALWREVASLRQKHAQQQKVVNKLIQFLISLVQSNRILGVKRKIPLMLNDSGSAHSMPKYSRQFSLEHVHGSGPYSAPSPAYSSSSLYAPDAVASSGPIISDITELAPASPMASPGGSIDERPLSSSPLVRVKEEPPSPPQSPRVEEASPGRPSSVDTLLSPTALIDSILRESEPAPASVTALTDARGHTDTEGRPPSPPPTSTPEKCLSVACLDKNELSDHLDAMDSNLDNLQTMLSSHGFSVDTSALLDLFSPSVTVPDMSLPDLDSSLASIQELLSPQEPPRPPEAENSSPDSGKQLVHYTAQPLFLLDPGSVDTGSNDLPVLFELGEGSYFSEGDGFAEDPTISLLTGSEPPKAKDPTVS
In short: as §1

Row | Sequence | binding signal (FEV) | binding signal (ETV5) | binding signal (SPIC) | binding signal (ELF4) | binding signal (ELK4) | binding signal (ETV2) | binding signal (ELF3) | binding signal (CRX) | binding signal (ETV1) | binding signal (HSF1)
1 | TTGGGC | 1.13 fold enrichment (6-mer frequency, TF over GST control) | 1.12 fold enrichment (6-mer frequency, TF over GST control) | 1.07 fold enrichment (6-mer frequency, TF over GST control) | 1.1 fold enrichment (6-mer frequency, TF over GST control) | 1.05 fold enrichment (6-mer frequency, TF over GST control) | 1.15 fold enrichment (6-mer frequency, TF over GST control) | 1.18 fold enrichment (6-mer frequency, TF over GST control) | 1.03 fold enrichment (6-mer frequency, TF over GST control) | 1.13 fold enrichment (6-mer frequency, TF over GST control) | 
2 | TACCGC | 1.13 fold enrichment (6-mer frequency, TF over GST control) | 1.06 fold enrichment (6-mer frequency, TF over GST control) | 1.15 fold enrichment (6-mer frequency, TF over GST control) | 1.1 fold enrichment (6-mer frequency, TF over GST control) | 1.14 fold enrichment (6-mer frequency, TF over GST control) | 1.16 fold enrichment (6-mer frequency, TF over GST control) | 1.23 fold enrichment (6-mer frequency, TF over GST control) | 1.03 fold enrichment (6-mer frequency, TF over GST control) | 1.06 fold enrichment (6-mer frequency, TF over GST control) | 
3 | TTGTTG | 1.01 fold enrichment (6-mer frequency, TF over GST control) | 1.08 fold enrichment (6-mer frequency, TF over GST control) | 1.19 fold enrichment (6-mer frequency, TF over GST control) | 1.21 fold enrichment (6-mer frequency, TF over GST control) | 1.19 fold enrichment (6-mer frequency, TF over GST control) | 1.09 fold enrichment (6-mer frequency, TF over GST control) | 1.15 fold enrichment (6-mer frequency, TF over GST control) | 1.09 fold enrichment (6-mer frequency, TF over GST control) | 1.21 fold enrichment (6-mer frequency, TF over GST control) | 
4 | AAAGGG | 1.11 fold enrichment (6-mer frequency, TF over GST control) | 1.21 fold enrichment (6-mer frequency, TF over GST control) | 1.22 fold enrichment (6-mer frequency, TF over GST control) | 1.19 fold enrichment (6-mer frequency, TF over GST control) | 1.1 fold enrichment (6-mer frequency, TF over GST control) | 1.05 fold enrichment (6-mer frequency, TF over GST control) | 1.25 fold enrichment (6-mer frequency, TF over GST control) | 1.08 fold enrichment (6-mer frequency, TF over GST control) | 1.26 fold enrichment (6-mer frequency, TF over GST control) | 
5 | AACGGC | 1.17 fold enrichment (6-mer frequency, TF over GST control) | 1.29 fold enrichment (6-mer frequency, TF over GST control) | 1.12 fold enrichment (6-mer frequency, TF over GST control) | 1.24 fold enrichment (6-mer frequency, TF over GST control) | 1.24 fold enrichment (6-mer frequency, TF over GST control) | 1.21 fold enrichment (6-mer frequency, TF over GST control) | 1.12 fold enrichment (6-mer frequency, TF over GST control) | 1.11 fold enrichment (6-mer frequency, TF over GST control) | 1.17 fold enrichment (6-mer frequency, TF over GST control) | 
6 | ATCACA | 1.11 fold enrichment (6-mer frequency, TF over GST control) | 1.13 fold enrichment (6-mer frequency, TF over GST control) | 1.09 fold enrichment (6-mer frequency, TF over GST control) | 1.1 fold enrichment (6-mer frequency, TF over GST control) | 1.02 fold enrichment (6-mer frequency, TF over GST control) | 1.25 fold enrichment (6-mer frequency, TF over GST control) | 1.15 fold enrichment (6-mer frequency, TF over GST control) | 1.16 fold enrichment (6-mer frequency, TF over GST control) | 1.04 fold enrichment (6-mer frequency, TF over GST control) | 
7 | TGATGT | 1.26 fold enrichment (6-mer frequency, TF over GST control) | 1.22 fold enrichment (6-mer frequency, TF over GST control) | 1.11 fold enrichment (6-mer frequency, TF over GST control) | 1.32 fold enrichment (6-mer frequency, TF over GST control) | 1.31 fold enrichment (6-mer frequency, TF over GST control) | 1.26 fold enrichment (6-mer frequency, TF over GST control) | 1.21 fold enrichment (6-mer frequency, TF over GST control) | 1.05 fold enrichment (6-mer frequency, TF over GST control) | 1.26 fold enrichment (6-mer frequency, TF over GST control) | 
8 | GGCTTA | 1.08 fold enrichment (6-mer frequency, TF over GST control) | 1.03 fold enrichment (6-mer frequency, TF over GST control) |  |  | 1.16 fold enrichment (6-mer frequency, TF over GST control) |  | 1.14 fold enrichment (6-mer frequency, TF over GST control) | 3.34 fold enrichment (6-mer frequency, TF over GST control) | 1.11 fold enrichment (6-mer frequency, TF over GST control) | 2.04 fold enrichment (6-mer frequency, TF over GST control)
9 | GTAATG | 1.03 fold enrichment (6-mer frequency, TF over GST control) | 1.09 fold enrichment (6-mer frequency, TF over GST control) | 1.02 fold enrichment (6-mer frequency, TF over GST control) | 1.08 fold enrichment (6-mer frequency, TF over GST control) | 1.09 fold enrichment (6-mer frequency, TF over GST control) | 1.04 fold enrichment (6-mer frequency, TF over GST control) | 1.14 fold enrichment (6-mer frequency, TF over GST control) | 1 fold enrichment (6-mer frequency, TF over GST control) | 1.22 fold enrichment (6-mer frequency, TF over GST control) | 
10 | GGTCTA | 1.06 fold enrichment (6-mer frequency, TF over GST control) | 1.11 fold enrichment (6-mer frequency, TF over GST control) | 1.09 fold enrichment (6-mer frequency, TF over GST control) | 1.11 fold enrichment (6-mer frequency, TF over GST control) | 1.04 fold enrichment (6-mer frequency, TF over GST control) | 1.06 fold enrichment (6-mer frequency, TF over GST control) | 1.01 fold enrichment (6-mer frequency, TF over GST control) | 1.01 fold enrichment (6-mer frequency, TF over GST control) | 1.05 fold enrichment (6-mer frequency, TF over GST control) | 
11 | CCTGTA | 1.2 fold enrichment (6-mer frequency, TF over GST control) | 1.26 fold enrichment (6-mer frequency, TF over GST control) | 1.23 fold enrichment (6-mer frequency, TF over GST control) | 1.25 fold enrichment (6-mer frequency, TF over GST control) | 1.16 fold enrichment (6-mer frequency, TF over GST control) | 1.21 fold enrichment (6-mer frequency, TF over GST control) | 1.09 fold enrichment (6-mer frequency, TF over GST control) | 1.04 fold enrichment (6-mer frequency, TF over GST control) | 1.3 fold enrichment (6-mer frequency, TF over GST control) | 
12 | CCGCCA | 1.37 fold enrichment (6-mer frequency, TF over GST control) | 1.21 fold enrichment (6-mer frequency, TF over GST control) | 1.37 fold enrichment (6-mer frequency, TF over GST control) | 1.45 fold enrichment (6-mer frequency, TF over GST control) | 1.44 fold enrichment (6-mer frequency, TF over GST control) | 1.19 fold enrichment (6-mer frequency, TF over GST control) | 1.48 fold enrichment (6-mer frequency, TF over GST control) | 1.02 fold enrichment (6-mer frequency, TF over GST control) | 1.32 fold enrichment (6-mer frequency, TF over GST control) | 
13 | CATGGG |  | 1.01 fold enrichment (6-mer frequency, TF over GST control) | 1.05 fold enrichment (6-mer frequency, TF over GST control) | 1 fold enrichment (6-mer frequency, TF over GST control) | 1.02 fold enrichment (6-mer frequency, TF over GST control) | 1.04 fold enrichment (6-mer frequency, TF over GST control) |  |  |  | 
14 | AAGTCA | 1.17 fold enrichment (6-mer frequency, TF over GST control) | 1.23 fold enrichment (6-mer frequency, TF over GST control) | 1.1 fold enrichment (6-mer frequency, TF over GST control) | 1.22 fold enrichment (6-mer frequency, TF over GST control) | 1.18 fold enrichment (6-mer frequency, TF over GST control) | 1.21 fold enrichment (6-mer frequency, TF over GST control) | 1.21 fold enrichment (6-mer frequency, TF over GST control) | 1.03 fold enrichment (6-mer frequency, TF over GST control) | 1.3 fold enrichment (6-mer frequency, TF over GST control) | 
